According to article PMC5540273 (PLoS ONE, 2017):

How the values were obtained:
Conditions in all cases: concentration: 1 μM,replicates: in singlicate; n = 1
[1] = tested on: CLK2
[2] = tested on: CLK3
[3] = tested on: CLK4
[4] = tested on: CSF1R-autoinhibited
[5] = tested on: CSF1R
[6] = tested on: CSK
[7] = tested on: CSNK1A1L
[8] = tested on: CSNK1A1
[9] = tested on: CSNK1D
[10] = tested on: CSNK1E
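Further: KINOMEscan kinase panel screen.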

| SMILES | %Inh [1] | %Inh [2] | %Inh [3] | %Inh [4] | %Inh [5] | %Inh [6] | %Inh [7] | %Inh [8] | %Inh [9] | %Inh [10] |
| --- | --- | --- | --- | --- | --- | --- | --- | --- | --- | --- |
| Nc1nc(Nc2ccccc2)cc(-c2ccc3c(N)n[nH]c3c2)n1 [GSK2225749] | 40% | 0% | 80% | 0% | 0% | 0% | 10% | 21% | 15% | 0% |
| Cc1cc(C(=O)Nc2ccc(Oc3ccc4nc(NC(=O)C5CC5)cn4n3)cc2)nn1-c1ccccc1 | 1% | 0% | 0% | 0% | 100% | 15% | 0% | 43% | 0% | 1% |
| NC(=O)c1cc(-c2ccccc2)cc2c(C3CCNCC3)c[nH]c12 [GSK301362] | 3% | 14% | 25% | 0% | 53% | 0% | 20% | 0% | 50% | 72% |
| Cl.Cl.NC[C@H](Cc1ccc(C(F)(F)F)cc1)NC(=O)c1cc(Br)c(-c2ccnc3[nH]ccc23)s1 [GSK1487252] | 39% | 22% | 57% | 3% | 0% | 0% | 16% | 27% | 55% | 54% |
| Cl.Oc1cc(-c2nc(-c3ccccc3)[nH]c2-c2ccncc2)ccc1Cl [SB-386023] | 0% | 24% | 11% | 0% | 2% | 1% | 25% | 41% | 71% | 77% |
| Cc1n[nH]c2ccc(-c3cc(OC[C@@H](N)Cc4ccccc4)cnc3-c3ccoc3)cc12.O=C(O)C(F)(F)F.O=C(O)C(F)(F)F [GSK507358] | 54% | 23% | 60% | 0% | 17% | 0% | 94.4% | – | 98% | 99.9% |
| CCN(CC)CCCCNc1ncc2cc(-c3c(Cl)cccc3Cl)c(NC(=O)NC(C)(C)C)nc2n1 | 0% | 0% | 0% | 85% | 99.2% | 90.5% | 0% | 30% | 14% | 61% |
| CC(C)N1C(=O)Cc2cc(Nc3ncc(C(F)(F)F)c(NCc4cccc(S(C)(=O)=O)c4)n3)ccc21 | 34% | 0% | 38% | 0% | 8% | 14% | 2% | 0% | 0% | 0% |
| CNC(=O)c1ccccc1Sc1ccc2c(/C=C/c3ccccn3)n[nH]c2c1 | – | 0% | 0% | 86% | 99.9% | 3% | 10% | 23% | 10% | 0% |
| CN(C)CC(O)COc1ccc(Nc2nccc(-c3cnn4nc(N5CCOCC5)ccc34)n2)cc1 (centres unmarked) [GW767488] | 96.6% | 11% | 88% | 15% | 32% | 24% | 15% | 92.2% | 41% | 29% |
| CCn1c(-c2nonc2N)nc2c(C#CC(C)(C)O)nc(OCCN)cc21.Cl.Cl [GSK902056] | 7% | 27% | 20% | 0% | 11% | 0% | 18% | 0% | 0% | 41% |
| O=C(NCCNc1ccnc(NCc2ccc(F)cc2)n1)c1cc2ccccc2s1 [GSK1379944] | 0% | 19% | 22% | 0% | 9% | 68% | 25% | 0% | 72% | 26% |
| CCN(CC)CCOc1ccc(Nc2ncc3cc(-c4c(Cl)cccc4Cl)c(=O)n(C)c3n2)cc1 [SB-601273] | 10% | 0% | 0% | 100% | 99.9% | 98.4% | 3% | 13% | 39% | 60% |
| C[C@@H](Oc1cc(-c2cnn(C3CCNCC3)c2)cnc1N)c1c(Cl)ccc(F)c1Cl | 9% | 1% | 0% | 82% | 93.8% | 24% | 0% | 38% | 14% | 6% |
| Cc1ccc(-n2nc(C(C)(C)C)cc2NC(=O)Nc2ccc(OCCN3CCOCC3)c3ccccc23)cc1 [GW839464] | 9% | 5% | 0% | – | – | 3% | 7% | 0% | 1% | 10% |
| C[C@@H]1CCN(C(=O)CC#N)C[C@@H]1N(C)c1ncnc2[nH]ccc12 | 4% | 0% | 0% | 0% | 3% | 0% | 0% | 21% | – | 0% |
| COc1ccc(C[C@@H](CN)NC(=O)c2cc(Br)c(-c3ccnc4[nH]ccc34)s2)cc1.Cl.Cl [GSK1389063] | 91.4% | 77% | 95.2% | 0% | 56% | 0% | 81% | 88% | 90% | 95.9% |
| C[C@H]1Oc2cc(cnc2N)-c2c(nn(C)c2C#N)CN(C)C(=O)c2ccc(F)cc21 | 4% | 0% | 22% | 0% | 15% | 0% | 20% | 0% | 35% | 0% |
| C=CC(=O)Nc1cc2c(Nc3ccc(F)c(Cl)c3)ncnc2cc1OCCCN1CCOCC1 [GW781483] | 0% | 0% | 4% | 35% | 13% | 5% | 22% | 0% | 0% | 26% |
| O=C(NCCCN1CCOC1=O)c1cnc(NCc2cc(Cl)ccc2Cl)nc1NC1CCCC1 | 1% | 0% | 4% | 12% | 32% | 12% | 5% | 34% | 12% | 76% |
| CC(C)Nc1cc(-c2ccc3c(N)n[nH]c3c2)nc(N)n1 [GSK2221681] | 44% | 23% | 63% | 0% | 4% | 0% | 5% | 18% | 34% | 22% |
| Cc1cc2cn[nH]c2cc1-c1cccc2c(N)c(C(N)=O)nnc12 | 11% | 15% | 0% | 0% | 6% | 98.3% | 35% | 34% | 22% | 30% |
| Cc1ccc2c(-c3ccncc3)c(-c3ccc(F)cc3)nn2c1.Cl [GW461484] | 0% | 0% | 0% | 8% | 0% | 0% | 39% | – | 96.9% | 99.5% |
| Cc1occc1-c1nc(N)c(OC[C@@H](N)Cc2c[nH]c3ccccc23)cc1-c1cc2c(C)n[nH]c2cn1 [GSK1660450] | 97.5% | 80% | 97.6% | 0% | 18% | 0% | 71% | – | 96.6% | 99.7% |
| CN(C)CCOc1ccc(-c2cc(-c3c[nH]nc3-c3ccccn3)ccn2)cc1 [GW835314] | 0% | 5% | 18% | 0% | 6% | 88% | 3% | 11% | 25% | 31% |
| Cl.Cl.Nc1nc(-c2ccc3c(N)n[nH]c3c2)cc(N2CCCC(NC(=O)c3ccccc3)C2)n1 (centres unmarked) [GSK2286775] | 15% | 14% | 0% | 0% | 15% | 5% | 4% | 0% | 0% | 24% |
| Cl.Cl.NC[C@H](CC1CCCCC1)NC(=O)c1cc(Br)c(-c2ccnc3[nH]ccc23)s1 [GSK1581427] | 71% | 57% | 69% | 0% | 48% | 0% | 42% | 53% | 86% | 85% |
